Results filed as inconclusive are left out. Entries that show only a call come without a potency. Activity calls are given as the source filed them. Calls follow the shape of the dose curve; as a rule, active = well fitted inhibition curve with a large enough effect; inconclusive = small, poorly fitted or top-dose-only effect; inactive = no such curve, though single readings can be large or run the other way. Non-standard residues stand in square brackets, D forms with d. Residues, ends and D or L forms follow the SMILES beside them. Peptide text beside a SMILES is read from it. *: point of attachment. Sta = CC(C)C[C@H](N)[C@@H](O)CC(=O)O; Isovaleryl = CC(C)CC(=O)*
Experiment: NS1 protein of Zika virus - qHTS assay to identify small molecule inhibitors in human HEK 293 cells (AID 1347053); also: nearly all actives have a fitted effect of over 55% in size
Conditions: HEK293 ZIKV MR766 infection, NS1 TR-FRET, 24 h; series mostly up to 46.1 µM
From the text: National Center for Advancing Translational Sciences [NCATS]
Johns Hopkins University School of Medicine
The non-structural 1 (NS1) protein of zika virus is known to associate with the viral replication complex. This cell-based TR-FRET ZIKV NS-1 assay measures the increased NS-1 protein in human HEK 293 cells after a 24-hour Zika virus infection by a TR-FRET assay readout. A decrease in the Time-resolved fluorescence energy transfer (TR-FRET) signal in this assay by small molecule treatment indicates an inhibitory effect of the small molecule on the expression of Zika virus NS1 correlating with Zika virus replication.
HEK 293 cells were cultured in EMEM (ATCC, Cat. # 30-2003) medium with 10% fetal bovine serum (GE healthcare Life Sciences, Cat. # SH30071.03), and 1% Pen/Strep (Gibco, Cat. # 15140-122). Cells were seeded in the assay plate and incubated at 37 C with 5% CO2 for 20 hours. Compounds were added to cells and incubated for one hour before addition of ZIKV MR766 strain solution to cells (MOI = 0.5). After an incubation at 37 C for 24 hours, the reagent mixture of TR-FRET ZIKV NS1 assay using two anti-ZIKV NS1 antibodies was added to assay plates. The TR-FRET signals in assay plates were measured using an Envision plate reader (PerkinElmer). Data were normalized by using the cell-containing wells without ZIKV as a negative control (0% NS-1) and wells containing ZIKV infected cells as a positive control (100% NS-1 level).
Potency is read from the fitted curve at half-maximal effect.

Q: Which Potency does the source give for `O=C(NCCO[N+](=O)[O-])c1cccnc1` here?
A: inactive

Q: With `CCCS(=O)c1ccc2nc(NC(=O)OC)[nH]c2c1` (stereo not given) as the compound, how does the Potency read?
A: inactive

Q: With `COC(=O)[C@H](Cc1ccccc1)NC(=O)[C@@H](N)CC(=O)O` (H-Asp-Phe-OMe) as the compound, how does the Potency read?
A: inactive

Q: Which Potency does the source give for `CC(C)Oc1ccc2c(=O)c(-c3ccccc3)coc2c1` here?
A: inactive

Q: With `CCN(CC)C(=S)SSC(=S)N(CC)CC` as the compound, how does the Potency read?
A: 8.33 µM (active)

Q: For `COc1cc(OC)c(C(=O)CCCN2CCCC2)c(OC)c1`, which Potency is on record?
A: inactive

Q: With `CN1C(C(=O)Nc2ccccn2)=C(O)c2sccc2S1(=O)=O` as the compound, how does the Potency read?
A: inactive

Q: Which Potency does the source give for `COC(=O)N[C@H](C(=O)N[C@@H](Cc1ccccc1)[C@@H](O)CN(Cc1ccc(-c2ccccn2)cc1)NC(=O)[C@@H](NC(=O)OC)C(C)(C)C)C(C)(C)C` here?
A: inactive

Q: For `Cc1c(C(=O)NN2CCCCC2)nn(-c2ccc(Cl)cc2Cl)c1-c1ccc(Cl)cc1`, which Potency is on record?
A: 18.7 µM (active)

Q: Which Potency does the source give for `COC1=C(OC)C(=O)C(CCCCCCCCCCO)=C(C)C1=O` here?
A: inactive

Q: Which Potency does the source give for `Cc1cc(=O)c2c(O)c3c(O)cc(=O)c4c3c3c(cc(O)c1c23)C(C)(C)C=4O` here?
A: inactive

Q: Which Potency does the source give for `COc1ccc2cc([C@H](C)C(=O)O)ccc2c1` here?
A: inactive

Q: For `O=C(CCc1ccc(O)cc1)c1c(O)cc(O)cc1O`, which Potency is on record?
A: inactive

Q: For `CN(C)c1ccc(O)c2c1C[C@H]1C[C@H]3[C@H](N(C)C)C(=O)C(C(N)=O)=C(O)[C@@]3(O)C(=O)C1=C2O`, which Potency is on record?
A: inactive

Q: For `c1ccc2[nH]c(-c3cscn3)nc2c1`, which Potency is on record?
A: inactive

Q: With `CCC[C@@H]1C[C@@H](C(=O)N[C@@H]([C@H]2O[C@H](SC)[C@H](O)[C@@H](O)[C@H]2O)[C@@H](C)O)N(C)C1` as the compound, how does the Potency read?
A: inactive

Q: For `CCCCCCCCCCCCCCCCCCCCCCO`, which Potency is on record?
A: inactive

Q: With `C[C@]12CCC(=O)C=C1CC[C@@H]1[C@H]2[C@@H](O)C[C@@]2(C)[C@H]1CC[C@]2(O)C(=O)CO` as the compound, how does the Potency read?
A: inactive

Q: Which Potency does the source give for `O=C(O)c1cc(=O)c2c(OCC(O)COc3cccc4oc(C(=O)O)cc(=O)c34)cccc2o1` here?
A: inactive

Q: Which Potency does the source give for `Cc1cc(Cl)ccc1OCCCC(=O)NO` here?
A: inactive

Q: For `OC(CN1CCN(c2cccc(Cl)c2)CC1)C(c1ccccc1)c1ccccc1` (stereo not given), which Potency is on record?
A: inactive

Q: For `Cc1cc2cc3c(C)cc(=O)oc3c(C)c2o1`, which Potency is on record?
A: inactive

Q: Which Potency does the source give for `N=C(N)c1ccc2cc(OC(=O)c3ccc(N=C(N)N)cc3)ccc2c1` here?
A: inactive

Q: Which Potency does the source give for `CC(C)CC(=O)N[C@H](C(=O)N[C@H](C(=O)N[C@@H](CC(C)C)[C@@H](O)CC(=O)N[C@@H](C)C(=O)N[C@@H](CC(C)C)[C@@H](O)CC(=O)O)C(C)C)C(C)C` (Isovaleryl-VV[Sta]A[Sta]-OH) here?
A: inactive

Q: With `Cc1cc2c(s1)Nc1ccccc1N=C2N1CCN(C)CC1` as the compound, how does the Potency read?
A: inactive

Q: Which Potency does the source give for `CC1(C)C(=O)N(CCN2CCC(C(=O)c3ccc(F)cc3)CC2)c2ccccc21` here?
A: inactive

Q: With `O=c1oc2cc(O)ccc2s1` as the compound, how does the Potency read?
A: inactive

Q: With `O=C(O)c1cccnc1Nc1cccc(C(F)(F)F)c1` as the compound, how does the Potency read?
A: inactive

Q: Which Potency does the source give for `C[C@H](Cc1ccc(O)c(O)c1)[C@@H](C)Cc1ccc(O)c(O)c1` here?
A: inactive

Q: With `CC1=C(C)C(=O)C(C(CCCCCC(=O)O)c2ccccc2)=C(C)C1=O` (stereo not given) as the compound, how does the Potency read?
A: inactive

Q: Which Potency does the source give for `CC(C)(S)[C@@H](N)C(=O)O` here?
A: inactive

Q: For `Cc1c(OCC(F)(F)F)ccnc1CS(=O)c1nc2ccccc2[nH]1` (stereo not given), which Potency is on record?
A: inactive

Q: For `O=c1c(O)c(-c2ccc(O)cc2O)oc2cc(O)cc(O)c12`, which Potency is on record?
A: inactive

Q: With `COc1cc2c(cc1OC)C1CC(=O)C(CC(C)C)CN1CC2` (stereo not given) as the compound, how does the Potency read?
A: inactive

Q: With `Nc1cccc2c1CN(C1CCC(=O)NC1=O)C2=O` (stereo not given) as the compound, how does the Potency read?
A: inactive

Q: For `O=C1c2ccccc2-c2n[nH]c3cccc1c23`, which Potency is on record?
A: inactive

Q: For `COc1ccc(C2(C#N)CCC(C(=O)O)CC2)cc1OC1CCCC1` (stereo not given), which Potency is on record?
A: inactive

Q: For `O=c1ccc2ccc(O)c(O)c2o1`, which Potency is on record?
A: inactive

Q: For `CC(=O)NC[C@H]1CN(c2ccc(N3CCOCC3)c(F)c2)C(=O)O1`, which Potency is on record?
A: inactive

Q: For `COc1c2occc2cc2ccc(=O)oc12`, which Potency is on record?
A: inactive
